The source made the active and inactive calls. Rule for the calls: active = hit-call score of the fitted dose curve at least 0.9, where 1 is the maximum; inactive = score below 0.9.
These compounds were tested against rat Glutamate (Kainate, Non-Selective), conducted at France lab site, Grik1 (gene 29559) (UniProt P22756) (assay: ERF_FR_LGIC_rGRIK1: Eurofins (ERF) Ion Channel [3H] Kainic acid Binding LeadHunter Assay for rat Glutamate (Kainate, Non-Selective), conducted at France lab site).
Method: ERF_FR_LGIC_rGRIK1 is a biochemical, single-readout assay that uses extracted gene-proteins in a cell-free assay. Measurements were taken 1 hour after chemical dosing in a 96-well plate. See Glutamate (Kianate, Non-Selective) Rat Ion Channel [3H]- Kainic acid Binding Assay, Cerep.ERF_FR_LGIC_rGRIK1 is an assay component calculated from the ERF_FR_LGIC_rGRIK1 assay. It is designed to measure radioligand binding using a type of binding reporter as detected by scintillation counting with radiometry technology.Data from the assay component ERF_FR_LGIC_rGRIK1 was analyzed at the assay endpoint, ERF_FR_LGIC_rGRIK1, in the positive analysis fitting direction relative to DMSO as the negative control and baseline of activity. Using a type of binding reporter, loss-of-signal activity can be used to understand changes in binding as they relate to gene GRIK1. To generalize the intended target to other relatable targets, this assay endpoint is annotated to the ion channel intended target family, where the subfamily is ligand-gated (glutamate, Ionotropic).
Glutamate kainite receptor containing membranes are prepared from brain cortices from male Wistar rats in Tris-HCl buffer pH 7.4. A 10 mg aliquot is incubated with 5 nM [3H]Kainic acid for 60 minutes at 4C. […] Membranes are filtered and washed, the filters are then counted to determine [3H]Kainic acid specifically bound.

rat Glutamate (Kainate, Non-Selective), conducted at France lab site, Grik1 (gene 29559), sequence (P22756 whole entry, looked up): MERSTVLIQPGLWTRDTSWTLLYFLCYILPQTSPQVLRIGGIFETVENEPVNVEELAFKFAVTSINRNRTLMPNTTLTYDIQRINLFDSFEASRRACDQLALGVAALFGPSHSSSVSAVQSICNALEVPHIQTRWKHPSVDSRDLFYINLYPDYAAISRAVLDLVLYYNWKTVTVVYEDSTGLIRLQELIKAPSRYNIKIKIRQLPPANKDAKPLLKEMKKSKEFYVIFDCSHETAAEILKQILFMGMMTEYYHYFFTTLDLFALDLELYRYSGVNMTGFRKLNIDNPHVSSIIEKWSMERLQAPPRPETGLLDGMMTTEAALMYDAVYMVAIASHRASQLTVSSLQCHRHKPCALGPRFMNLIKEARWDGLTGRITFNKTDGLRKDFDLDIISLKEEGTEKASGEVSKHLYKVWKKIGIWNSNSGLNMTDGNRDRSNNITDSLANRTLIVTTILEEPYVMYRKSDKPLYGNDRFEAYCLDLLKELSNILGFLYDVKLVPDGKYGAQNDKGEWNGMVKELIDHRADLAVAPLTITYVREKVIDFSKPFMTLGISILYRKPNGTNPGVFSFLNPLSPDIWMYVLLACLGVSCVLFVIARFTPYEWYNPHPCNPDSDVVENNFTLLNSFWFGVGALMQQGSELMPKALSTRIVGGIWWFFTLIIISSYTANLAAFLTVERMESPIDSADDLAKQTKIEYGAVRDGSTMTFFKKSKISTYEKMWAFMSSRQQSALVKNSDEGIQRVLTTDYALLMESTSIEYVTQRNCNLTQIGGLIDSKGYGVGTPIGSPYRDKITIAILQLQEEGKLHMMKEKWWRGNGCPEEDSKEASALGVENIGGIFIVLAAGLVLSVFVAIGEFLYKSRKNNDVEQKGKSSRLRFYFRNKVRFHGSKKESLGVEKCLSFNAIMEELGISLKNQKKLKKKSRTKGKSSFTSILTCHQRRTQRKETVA

Compound	AC50
O=C(/C=C/c1ccc(O)cc1)CC(=O)/C=C/c1ccc(O)cc1	2.87 µM (active)
